Assay results reported in PubChem BioAssay (NCATS).
Results filed as inconclusive are left out. The source made the active and inactive calls. The call rests on the fitted dose curve; in most records, active means well fitted activation curve with a large enough effect; inconclusive means small, poorly fitted or top-dose-only effect, or effect the other way; inactive means flat fitted curve, though single readings scatter.

experiment: qHTS Assay for Identification of Small Molecule Agonists for Thrombopoietin (TPO) Signaling Pathway (AID 917); details: TPO signaling pathway reporter cells, agonist qHTS, stimulated with TPO at its EC50; series mostly up to 38.5 µM
In short: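 IL-3-dependent murine pro-B Ba/F3 cells, stably transfected with human TPO receptor and GpIIb-promoter luciferase, are incubated 24 hrs at 37 C with test compound and 26 pM TPO; luciferase signal is read after 10 min at room temperature.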

SMILES | outcome
CCc1c(C)[nH]c2c1C(=O)C(CN1CCOCC1)CC2 (stereo unspecified) | inactive
CN(C)CC/C=C1\c2ccccc2COc2ccccc21 | inactive
C[C@]12CCC(=O)C=C1CC[C@@H]1[C@@H]2CC[C@@]2(C)[C@H]1CC[C@]2(O)C(=O)CO | inactive
C[C@]12C=CC(=O)C=C1CC[C@H]1[C@@H]3C[C@@H](O)[C@](O)(C(=O)CO)[C@@]3(C)C[C@H](O)[C@@]12F | inactive
CSc1ccc(C(=O)c2[nH]c(=O)[nH]c2C)cc1 | inactive
CCNC(=O)N1CCN(CCCC(c2ccc(F)cc2)c2ccc(F)cc2)CC1 | inactive
C[N+](C)(C)CCCCCCCCCC[N+](C)(C)C | inactive
Brc1c(NC2=NCCN2)ccc2nccnc12 | inactive
C[C@]12CCC(=O)C=C1CC[C@@H]1[C@@H]2C(=O)C[C@@]2(C)[C@H]1CC[C@]2(O)C(=O)CO | inactive
c1cnc(N2CCN(Cc3ccc4c(c3)OCO4)CC2)nc1 | inactive
CCN1CCc2nc(N)oc2CC1 | inactive
CCOC(=O)c1cnc2c(cnn2CC)c1NN=C(C)C | inactive
Cc1nc2c([nH]1)c(=O)n(C)c(=O)n2Cc1ccco1 | inactive
CN(C(=O)CCCOc1ccc2[nH]c(=O)ccc2c1)C1CCCCC1 | inactive
NCCCNCCSP(=O)(O)O | inactive
CC1=C(C)C(=O)C(CCCCC#CCCCC#CCO)=C(C)C1=O | inactive
O=C1CC2(CCCC2)CC(=O)N1CCCCN1CCN(c2ncccn2)CC1 | inactive
C(=C\c1ccccc1)/CN1CCN(C(c2ccccc2)c2ccccc2)CC1 | inactive
C[N+](C)(C)CCOC(=O)CCC(=O)OCC[N+](C)(C)C | inactive
NC(N)=NC(=O)Cc1c(Cl)cccc1Cl | inactive
CC(=O)Oc1cc(C(C)C)c(OCCN(C)C)cc1C | inactive
